Records with an inconclusive call do not appear. The source made the active and inactive calls. Unless noted, calls come from the whole dose curve.
Legend:
[1] = biological target: Peroxisome proliferator-activated receptor delta (Homo sapiens) (UniProt Q03181); test: qHTS assay to identify small molecule agonists of the peroxisome proliferator-activated receptor delta (PPARd) signaling pathway (AID 743212)
Procedure, shortened: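 HEK293H PPARd-bla cells; 5 h preincubation 37 C/5% CO2; compound (DMSO) 37 C; LiveBLAzer B/G FRET substrate 2 h RT; fluorescence intensity.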

[2] = biological target: Peroxisome proliferator-activated receptor delta (Homo sapiens) (UniProt Q03181); test: qHTS assay to identify small molecule antagonists of the peroxisome proliferator-activated receptor delta (PPARd) signaling pathway (AID 743215; active = well fitted inhibition curve with a large enough effect in the signal ratio in the repeat runs, not every such curve was filed as active; the % refers to the signal ratio;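 note: cells stimulated with agonist L165041 at 300 nM final during compound exposure; series mostly up to about 62 µM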)
Procedure, shortened: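 Antagonist-mode beta-lactamase reporter screen: HEK293H cells with UAS-bla under PPARd control, stimulated by 300 nM L165041 (final) alongside test compound for 17 h at 37 C, then FRET fluorescence after 2 h substrate incubation.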

[3] = biological target: Bile acid receptor (Homo sapiens) (UniProt Q96RI1); test: qHTS assay to identify small molecule antagonists of the farnesoid-X-receptor (FXR) signaling pathway (AID 743217; active = well fitted inhibition curve with a large enough effect in the signal ratio in the repeat runs, not every such curve was filed as active; the % refers to the signal ratio)
Procedure, shortened: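 Beta-lactamase reporter under UAS control in HEK 293T cells; compound exposure 16 h at 37 °C in the presence of chenodeoxycholic acid (50 uM final); signal from B/G FRET substrate after 2 h at room temperature.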

[4] = biological target: Bile acid receptor (Homo sapiens) (UniProt Q96RI1); test: qHTS assay to identify small molecule agonists of the farnesoid-X-receptor (FXR) signaling pathway (AID 743220; active = well fitted activation curve with a large enough effect in the signal ratio in the repeat runs, not every such curve was filed as active; the % refers to the signal ratio)
Procedure, shortened: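 Beta-lactamase reporter under UAS control in GeneBLAzer FXR HEK 293T cells (5000/well) measured with LiveBLAzer FRET substrate after 2 h at room temperature. Compound exposure lasted 16 h at 37C.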

[5] = qHTS assay to identify small molecule antagonists of the farnesoid-X-receptor (FXR) signaling pathway - cell viability counter screen (AID 743221; active = well fitted cell-killing curve with a large enough effect in the repeat runs, not every such curve was filed as active; note: nearly all actives have a fitted effect of over 50% in size)
Procedure, shortened: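 Multiplexed counter screen: viability of FXR-bla HEK 293T cells under agonist stimulation by chenodeoxycholic acid (50 uM, final) and test compound for 16 h at 37 C, measured by CellTiter-Glo luminescence in the reporter wells.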

[6] = biological target: Vitamin D3 receptor (Homo sapiens) (UniProt P11473); test: qHTS assay to identify small molecule agonists of the vitamin D receptor (VDR) signaling pathway (AID 743222)
Procedure, shortened: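 Agonist activity measured in VDR-bla reporter cells. Exposure 16 h, 37C, 5% CO2; detection by B/G FRET substrate, 2 h RT.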

[7] = qHTS assay to identify small molecule agonists of the vitamin D receptor (VDR) signaling pathway - cell viability counter screen (AID 743224; active = well fitted curve in the direction sought with a large enough effect in the repeat runs; an effect the other way counts as inactive or inconclusive; note: series mostly up to about 63 µM; nearly all actives have a fitted effect of over 50% in size)
Procedure, shortened: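 VDR-bla cell line, quantitative HTS format; 16 h compound incubation (37C, 5% CO2); ATP-based CellTiter-Glo luminescence measured in the reporter assay wells.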

[8] = qHTS assay to identify small molecule agonists of the NFkB signaling pathway (AID 1159509; active = well fitted curve in the direction sought with a large enough effect in the signal ratio in the repeat runs, not every such curve was filed as active; the % refers to the signal ratio; note: series mostly up to about 61 µM)
Procedure, shortened: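 NFkB-bla ME-180 cells carry a beta-lactamase reporter under an NF-kB response element. They were plated overnight, then exposed to compounds for 5 h at 37 C. Read-out is LiveBLAzer FRET after 1.5 hr at room temperature (405 nm excitation; 460/530 nm emission).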

[9] = qHTS assay to identify small molecule agonists of the NFkB signaling pathway - cell viability counter screen (AID 1159515); note: series mostly up to about 61 µM; nearly all actives have a fitted effect of over 55% in size
Procedure, shortened: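 Viability in NFkB-bla ME-180 cells was measured by CellTiter-Glo luminescence, 30 min room temperature, in wells already treated 5 hr with compounds and read for reporter FRET.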

[10] = qHTS assay to identify small molecule agonists of the endoplasmic reticulum stress response signaling pathway (AID 1159516; active = well fitted activation curve with a large enough effect in the signal ratio in the repeat runs, not every such curve was filed as active; the % refers to the signal ratio)
Procedure, shortened: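 ER stress element reporter (bla) in HeLa. 1,500 cells/well, overnight attachment; 5 hr compound; 2 hr RT substrate; dual-emission fluorescence.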

[11] = qHTS assay to identify small molecule agonists of the endoplasmic reticulum stress response signaling pathway - cell viability counter screen (AID 1159517);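 note: HeLa cells carrying an ER stress response element beta-lactamase reporter; series mostly up to about 61 µM; nearly all actives have a fitted effect of over 50% in size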
Procedure, shortened: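 HeLa cells carrying an ESRE-driven beta-lactamase reporter receive compound for 5 hr at 37 C. Cell viability is then gauged with CellTiter-Glo by luminescence, 30 min at room temperature.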

[12] = qHTS assay to identify small molecule antagonists of the retinoid-related orphan receptor gamma (ROR-gamma) signaling pathway - cell viability counter screen (AID 1159520; active = well fitted curve in the direction sought with a large enough effect in the repeat runs; an effect the other way counts as inactive or inconclusive; note: nearly all actives have a fitted effect of over 50% in size)
Procedure, shortened: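 Cytotoxicity was read from cellular ATP (CellTiter-Glo luminescence) after 16 hr at 37 C with 1 uM doxycycline induction. The inducer was added 2 hr after compound transfer to Tet-on ROR gamma CHO cells.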

[13] = biological target: Nuclear receptor ROR-gamma (Homo sapiens) (UniProt P51449); test: qHTS assay to identify small molecule antagonists of the retinoid-related orphan receptor gamma (ROR-gamma) signaling pathway (AID 1159521; active = well fitted curve in the direction sought with a large enough effect in the repeat runs; an effect the other way counts as inactive or inconclusive)
Procedure, shortened: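 Cells were plated, rested 4 h at 37 C, exposed to compounds for 2 h, then given 1 uM final doxycycline hyclate to induce RORγ expression. After 16 h, ONE-Glo luminescence from the ROR response element reporter was measured.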

[14] = qHTS assay to identify small molecule agonists of the AP-1 signaling pathway - cell viability counter screen (AID 1159525); note: nearly all actives have a fitted effect of over 55% in size
Procedure, shortened: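 Luminescent ATP readout (Cell Titer Glo, 30 min RT), normalised to DMSO and tetra n-octyl ammonium bromide controls. Cells were ME-180 AP-1-bla in 0.5% dialyzed FBS Opti-MEM, with a 5 h, 37 °C compound exposure.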

[15] = qHTS assay to identify small molecule agonists of the AP-1 signaling pathway (AID 1159526)
[16] = qHTS assay to identify small molecule antagonists of the peroxisome proliferator-activated receptor delta (PPARd) signaling pathway - cell viability counter screen (AID 743213; active = well fitted curve in the direction sought with a large enough effect in the repeat runs; an effect the other way counts as inactive or inconclusive; note: nearly all actives have a fitted effect of over 50% in size)
Procedure, shortened: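 PPARd-bla HEK293H cells (3000/well) got compound plus 300 nM L165041 agonist for 17 h at 37 C. Viability in the same wells came from CellTiter-Glo luminescence after 30 min at room temperature.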

[17] = qHTS assay to identify small molecule agonists of the farnesoid-X-receptor (FXR) signaling pathway - cell viability counter screen (AID 743218; active = well fitted curve in the direction sought with a large enough effect in the repeat runs; an effect the other way counts as inactive or inconclusive; note: nearly all actives have a fitted effect of over 45% in size)
Procedure, shortened: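 In GeneBLAzer FXR-UAS-bla HEK 293T cells, compounds act for 16 h at 37 C. Cell viability is then scored in the reporter wells by CellTiter-Glo, 30 min at RT, luminescence.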

[18] = qHTS assay to identify small molecule agonists of the peroxisome proliferator-activated receptor delta (PPARd) signaling pathway - cell viability counter screen (AID 743211; active = well fitted curve in the direction sought with a large enough effect in the repeat runs; an effect the other way counts as inactive or inconclusive; note: nearly all actives have a fitted effect of over 55% in size)
Procedure, shortened: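 Counter screen for cytotoxicity run in parallel with the PPARd reporter screen. Beta-lactamase reporter HEK293H cells exposed to compounds 17 h; ATP-based CellTiter-Glo luminescence quantified viability.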

[19] = biological target: Vitamin D3 receptor (Homo sapiens) (UniProt P11473); test: qHTS assay to identify small molecule antagonists of the vitamin D receptor (VDR) signaling pathway (AID 743223; active = well fitted inhibition curve with a large enough effect in the signal ratio in the repeat runs, not every such curve was filed as active; the % refers to the signal ratio)
Procedure, shortened: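 Cells carrying a VDR-driven beta-lactamase reporter (VDR-bla) were co-treated with compound and 3 nM final 1alpha,25-dihydroxyvitamin D3 for 16 h at 37C; reporter activity was measured as FRET substrate fluorescence after 2 h at room temperature.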

[20] = qHTS assay to identify small molecule antagonists of the vitamin D receptor (VDR) signaling pathway - cell viability counter screen (AID 743225; active = well fitted curve in the direction sought with a large enough effect in the repeat runs; an effect the other way counts as inactive or inconclusive; note: nearly all actives have a fitted effect of over 50% in size)
Procedure, shortened: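 HEK293T VDR-bla; cpd + 1a,25-(OH)2D3 3 nM final, 16 h 37C/5% CO2; B/G FRET substrate 2 h RT; then CellTiter-Glo 30 min RT, luminescence.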

Measured: outcome

Peroxisome proliferator-activated receptor delta (Homo sapiens), sequence (Q03181 whole entry, looked up): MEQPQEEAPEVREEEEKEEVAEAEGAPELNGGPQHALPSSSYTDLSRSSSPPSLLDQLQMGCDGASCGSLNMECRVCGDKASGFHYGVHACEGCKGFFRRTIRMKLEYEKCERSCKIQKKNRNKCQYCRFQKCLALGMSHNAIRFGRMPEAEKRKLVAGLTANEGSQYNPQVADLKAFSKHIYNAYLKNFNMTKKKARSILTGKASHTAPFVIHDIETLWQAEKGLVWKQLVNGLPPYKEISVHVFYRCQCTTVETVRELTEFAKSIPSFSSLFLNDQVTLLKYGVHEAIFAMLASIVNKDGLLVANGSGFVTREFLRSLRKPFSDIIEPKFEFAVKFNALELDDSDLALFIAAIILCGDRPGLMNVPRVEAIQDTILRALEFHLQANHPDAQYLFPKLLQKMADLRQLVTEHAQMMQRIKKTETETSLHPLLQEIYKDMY
Bile acid receptor (Homo sapiens), sequence (Q96RI1 whole entry, looked up): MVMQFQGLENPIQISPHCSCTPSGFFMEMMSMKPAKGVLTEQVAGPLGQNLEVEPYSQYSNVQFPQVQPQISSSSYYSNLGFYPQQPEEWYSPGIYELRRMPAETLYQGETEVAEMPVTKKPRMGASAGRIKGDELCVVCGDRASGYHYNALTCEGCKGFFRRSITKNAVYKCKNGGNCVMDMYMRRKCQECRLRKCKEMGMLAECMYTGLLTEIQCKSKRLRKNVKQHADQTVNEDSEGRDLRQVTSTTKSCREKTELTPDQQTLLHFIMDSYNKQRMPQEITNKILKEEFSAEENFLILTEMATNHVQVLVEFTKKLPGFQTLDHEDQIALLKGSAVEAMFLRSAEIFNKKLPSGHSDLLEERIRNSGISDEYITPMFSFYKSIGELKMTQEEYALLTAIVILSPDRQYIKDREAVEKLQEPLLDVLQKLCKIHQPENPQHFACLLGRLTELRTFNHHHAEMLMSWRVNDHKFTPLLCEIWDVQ
Vitamin D3 receptor (Homo sapiens), sequence (P11473 whole entry, looked up): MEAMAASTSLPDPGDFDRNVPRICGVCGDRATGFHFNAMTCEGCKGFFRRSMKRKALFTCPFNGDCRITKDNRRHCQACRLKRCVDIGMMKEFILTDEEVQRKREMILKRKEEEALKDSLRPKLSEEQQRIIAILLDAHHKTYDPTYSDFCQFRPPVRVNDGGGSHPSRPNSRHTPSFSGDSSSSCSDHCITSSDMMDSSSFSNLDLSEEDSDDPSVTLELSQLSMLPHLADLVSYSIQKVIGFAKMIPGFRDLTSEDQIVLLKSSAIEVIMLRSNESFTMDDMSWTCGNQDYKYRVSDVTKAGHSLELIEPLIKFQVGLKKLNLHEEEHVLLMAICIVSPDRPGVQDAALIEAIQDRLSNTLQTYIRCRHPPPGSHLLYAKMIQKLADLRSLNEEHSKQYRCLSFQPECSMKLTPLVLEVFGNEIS

C/C(=C1\CCOC(=O)S1)N(C=O)Cc1cnc(C)nc1N
not listed: [16] | [17] | [18] | [19] | [20]
inactive: all other assays above

COc1nc(N)nc2nc[nH]c12
not listed: [3] | [4] | [6] | [7] | [18] | [19] | [20]
inactive: all other assays above

CCCC(CC)c1ccccc1 (centres undefined)
not listed: [1] | [2] | [3] | [4] | [12]
inactive: all other assays above

CC1OCCC1=O (centres undefined)
not listed: [1] | [2] | [3] | [4] | [5] | [6] | [12] | [19]
inactive: all other assays above

CCCCOC(=O)[C@H](C)O
not listed: [5] | [12] | [16]
inactive: all other assays above

CCC(=O)CC
not listed: [5] | [18] | [19] | [20]
inactive: all other assays above

CCN1CCCC1CN (centres undefined)
not listed: [3] | [4] | [12] | [17]
inactive: all other assays above

OC[C@H]1O[C@@H](O[C@@H]2[C@@H](CO)O[C@](O)(CO)[C@H]2O)[C@H](O)[C@@H](O)[C@H]1O
not listed: [1] | [2] | [3] | [4] | [12] | [19]
inactive: all other assays above

COc1c2occc2c(OC)c2c(=O)cc(C)oc12
not listed: [1] | [2] | [6] | [12] | [16]
inactive: all other assays above

CC(=O)OCC(=O)Nc1cc(C#N)cc(NC(=O)COC(C)=O)c1Cl
not listed: [1] | [2] | [3] | [4] | [7] | [16] | [17]
inactive: all other assays above

NCC1(Cc2noc(=O)[nH]2)CCCCC1
not listed: [3] | [4] | [6] | [12]
inactive: all other assays above

COS(=O)(=O)O
not listed: [1] | [2] | [3] | [7] | [12]
inactive: all other assays above

CCNC(=O)NCc1cccc(Cl)c1
not listed: [12]
inactive: all other assays above

C=CCN1C[C@H](C(=O)N(CCCN(C)C)C(=O)NCC)C[C@@H]2c3cccc4[nH]cc(c34)C[C@H]21
not listed: [3] | [4] | [5] | [16] | [17] | [18] | [19]
inactive: all other assays above

C=CC/C=C/C
not listed: [2] | [6] | [12] | [19]
inactive: all other assays above

CC(C)(C)NC[C@H](O)COc1cccc2c1CCCC2=O
not listed: [1] | [2] | [3] | [4] | [6] | [7] | [12]
inactive: all other assays above

CCC(C(=O)OCCN1CCOC(c2ccccc2)C1C)c1ccccc1 (centres undefined)
inactive: [18] | [1] | [5] | [7] | [8] | [9] | [10] | [11] | [13] | [14] | [15]

Reference: PubChem BioAssay (Tox21)
